Data: PubChem BioAssay (NCI)
About 83,000 compounds went through this panel and 20% of them were active in at least one assay; those are over-represented in the sample as a whole.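 48-hour exposure, single concentration, 96-well plates; percent growth endpoint where 0 means no net growth. Active: below 10.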 Active and inactive are the calls of the source.

How the values were obtained:
Experiment in all cases: NCI-60 one-dose screen, 48 h (100 = growth as untreated, 0 = no growth, -100 = all killed)
Conditions in all cases: 10 µM unless noted
NCI-H23 lung = tested on: NCI-H23 lung
NCI-H226 lung = tested on: NCI-H226 lung
NCI-H322M lung = tested on: NCI-H322M lung
HOP-62 NSCLC = tested on: HOP-62 NSCLC
NCI-H460 lung = tested on: NCI-H460 lung
HOP-92 NSCLC = tested on: HOP-92 NSCLC
NCI-H522 lung = tested on: NCI-H522 lung
A549/ATCC NSCLC = tested on: A549/ATCC NSCLC
786-0 renal = tested on: 786-0 renal
COLO 205 colon = tested on: COLO 205 colon
DU-145 prostate = tested on: DU-145 prostate
K-562 leukemia = tested on: K-562 leukemia
MALME-3M melanoma = tested on: MALME-3M melanoma
MDA-MB-231 breast = tested on: MDA-MB-231 breast
RXF 393 renal = tested on: RXF 393 renal
SF-268 CNS = tested on: SF-268 CNS
SF-539 CNS = tested on: SF-539 CNS
UACC-257 melanoma = tested on: UACC-257 melanoma
M14 melanoma = tested on: M14 melanoma
SF-295 CNS = tested on: SF-295 CNS

Measured: growth

O=C(Nc1cccc(-n2cc(-c3ccncc3)c(-c3ccc(Cl)c(O)c3)n2)c1)Nc1cccc(C(F)(F)F)c1
inactive: NCI-H23 lung 14.6% | NCI-H226 lung 35.1% | NCI-H322M lung 48.2% | HOP-62 NSCLC 38.1% | 786-0 renal 34.4% | COLO 205 colon 94.2% | DU-145 prostate 23.1% | K-562 leukemia 13.4% | MDA-MB-231 breast 21.3% | RXF 393 renal 31.3% | SF-268 CNS 28.5% | SF-539 CNS 38.5% | M14 melanoma 16.6%
active: NCI-H460 lung 7.29% | HOP-92 NSCLC -17.7% | NCI-H522 lung -10.8% | A549/ATCC NSCLC 5.74% | MALME-3M melanoma 1.16% | UACC-257 melanoma -11.6%

CC1(C)C(=O)/C(=C\c2ccc(C(F)(F)F)cc2)C[C@]2(C)[C@H]3CC[C@@H]4[C@H]5[C@H](C(=O)/C=C/c6ccc(C(F)(F)F)cc6)CC[C@]5(CO)CC[C@@]4(C)[C@]3(C)CC[C@@H]12
inactive: NCI-H23 lung 100% | NCI-H226 lung 91.4% | NCI-H322M lung 101% | HOP-62 NSCLC 101% | NCI-H460 lung 99.4% | HOP-92 NSCLC 93.7% | NCI-H522 lung 97.9% | A549/ATCC NSCLC 90.6% | 786-0 renal 107% | COLO 205 colon 115% | DU-145 prostate 109% | K-562 leukemia 86.9% | MALME-3M melanoma 96.2% | MDA-MB-231 breast 98.4% | RXF 393 renal 103% | SF-268 CNS 89.7% | SF-539 CNS 93.7% | UACC-257 melanoma 101% | M14 melanoma 93.1%

CCOC(=O)c1ccc2c(c1)c1c(C)c3cccnc3c(C)c1n2C
inactive: NCI-H23 lung 56.7% | NCI-H226 lung 53.1% | NCI-H322M lung 56.9% | HOP-62 NSCLC 72.7% | NCI-H460 lung 22.5% | HOP-92 NSCLC 67.9% | NCI-H522 lung 49.1% | A549/ATCC NSCLC 67.7% | 786-0 renal 51.3% | COLO 205 colon 50.3% | DU-145 prostate 52.7% | K-562 leukemia 39.5% | MALME-3M melanoma 68.7% | MDA-MB-231 breast 50.7% | RXF 393 renal 75.6% | SF-268 CNS 50.9% | SF-539 CNS 67% | UACC-257 melanoma 115% | M14 melanoma 53.2%

O=[N+]([O-])c1cnc(Sc2ccncn2)s1
active: HOP-92 NSCLC -64.9% | NCI-H522 lung -79.1% | COLO 205 colon -77.4% | DU-145 prostate -21.5% | K-562 leukemia -44.4% | MALME-3M melanoma -63.5% | UACC-257 melanoma -18.7% | M14 melanoma 6.85%
inactive: NCI-H23 lung 77% | NCI-H226 lung 110% | NCI-H322M lung 99.1% | HOP-62 NSCLC 92% | NCI-H460 lung 97.3% | A549/ATCC NSCLC 95.9% | 786-0 renal 93.1% | MDA-MB-231 breast 75.4% | SF-268 CNS 35.7% | SF-295 CNS 102% | SF-539 CNS 91.1%
